Laboratory results from PubChem BioAssay AID588591 (National Center for Advancing Translational Sciences (NCATS), 2011).
Values joined by “and” are separate entries in the source; they are usually repeats but may differ in a detail not shown here. Identical values can stand only once. About 4,700 (1.2%) of roughly 390,000 compounds were called active. About 4% were inconclusive and are not listed. The sample holds actives, similar compounds and a random draw of the others, so the mix is not that of the screen. Calls follow the shape of the dose curve; as a rule, active = well fitted inhibition curve with a large enough effect; inconclusive = small, poorly fitted or top-dose-only effect, or another doubt; inactive = no such curve, though single readings can be large or run the other way. More than one record can exist for a structure, and the calls need not agree.

What follows are compounds tested against DNA polymerase eta (Homo sapiens) (UniProt Q9Y253) (assay: qHTS for Inhibitors of Polymerase Eta). Conditions: recombinant Pol eta, fluorescent DNA replication assay; series mostly up to 114 µM; activity change, negative = inhibition: at the top concentration.
DNA polymerase eta (Homo sapiens), sequence (Q9Y253 whole entry, looked up): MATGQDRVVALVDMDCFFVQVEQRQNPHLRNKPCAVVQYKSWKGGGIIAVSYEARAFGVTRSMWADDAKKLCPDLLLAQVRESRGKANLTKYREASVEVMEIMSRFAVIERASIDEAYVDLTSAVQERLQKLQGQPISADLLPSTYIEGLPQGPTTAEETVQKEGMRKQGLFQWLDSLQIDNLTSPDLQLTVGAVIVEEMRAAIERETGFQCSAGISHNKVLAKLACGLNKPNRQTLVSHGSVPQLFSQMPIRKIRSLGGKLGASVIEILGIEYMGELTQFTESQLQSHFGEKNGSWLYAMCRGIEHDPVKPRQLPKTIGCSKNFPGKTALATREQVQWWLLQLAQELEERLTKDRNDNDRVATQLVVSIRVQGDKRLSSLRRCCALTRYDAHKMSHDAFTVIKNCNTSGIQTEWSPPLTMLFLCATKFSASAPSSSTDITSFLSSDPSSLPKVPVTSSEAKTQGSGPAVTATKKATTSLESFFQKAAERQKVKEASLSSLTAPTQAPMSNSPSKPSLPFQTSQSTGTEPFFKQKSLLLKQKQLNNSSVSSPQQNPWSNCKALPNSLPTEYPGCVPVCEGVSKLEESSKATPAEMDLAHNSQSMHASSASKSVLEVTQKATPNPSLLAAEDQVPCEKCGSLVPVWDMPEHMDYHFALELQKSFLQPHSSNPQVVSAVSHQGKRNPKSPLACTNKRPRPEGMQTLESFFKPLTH
Procedure, shortened: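 Pol eta at 10 nM preincubated with compounds 15 min at room temperature; reaction started with fluorescent substrate (50 nM final) and read kinetically at 0 and 10 min.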
% is scaled to controls: 0 for no effect and ±100 for the full control effect; potency is read from the fitted curve at half-maximal effect.

SMILES | activity change, negative = inhibition | Potency
CC(NC(=O)CCc1cn(Cc2ccccc2Cl)c2ccccc12)c1ccccc1 (centres undefined) | -19.7% (inactive) | 
Cc1nc2ccn(Cc3cccnc3)c(=O)c2cc1C(=O)N1CCN(c2ccccc2F)CC1 | 2.45% (inactive) | 
O=C(O)C(c1ccccc1)N1C(=O)/C(=C\c2ccc(-c3cccc(Cl)c3)o2)SC1=S (centres undefined) |  | 44.7 µM (active)
CCc1cc2c(cc(C(=O)OC)n2Cc2nc(-c3ccc(C)cc3)oc2C)s1 | 6.26% (inactive) | 
COc1ccc(-c2cn3c(C)c(C(=O)Nc4cc(C)cc(C)c4)sc3n2)cc1 | -8.51% (inactive) | 
O=C1CSC(=S)N1/N=C/c1ccc(O)c([N+](=O)[O-])c1 |  | 6.31 µM (active)
Cc1cc(-c2n[nH]c(=S)n2/N=C/C(Br)=C/c2ccccc2)n[nH]1 |  | 14.1 µM (active)
Cc1nnc(SCC(=O)NCc2cccs2)[nH]c1=O | -2.58% (inactive) | 
Cc1ccc(-c2nc(SCc3ccc(Br)cc3)n3[nH]c(=O)cc3n2)cc1 |  | 20 µM (active)
O=C(CSc1nnc(-c2ccncc2)n1-c1ccccc1)Nc1ccc(Cl)c(Cl)c1 | 1.86% (inactive) | 
Cc1ccc2[nH]c3c(=O)n(CC(=O)NC(C)C)ncc3c2c1 | -18.8% (inactive) | 
O=C(CSc1oc(-c2ccco2)nc1S(=O)(=O)c1ccc(Cl)cc1)c1ccccc1 | -11% (inactive) | 
COc1cccc(NC(=O)CN(C)C(=O)c2cc(Cl)nc3ccccc23)c1 | -1.6% (inactive) | 
CSc1nc(-c2ccccc2Cl)nc2c1Cc1c(CO)cnc(C)c1O2 | -2.32% (inactive) | 
COc1ccc(CCNC(=O)c2cn(C)c3ccc(S(=O)(=O)N(C)C4CCCCC4)cc3c2=O)cc1OC | -13.2% (inactive) | 
Cn1c(N)c(C(=O)COC(=O)c2ccccc2NCc2ccco2)c(=O)n(C)c1=O | -3.1% (inactive) | 
Clc1ccc(CSc2nncn3c2cc2occc23)cc1 | -28.9% (inactive) | 
O=C(NC1CCCCC1)C1CCCN(S(=O)(=O)c2ccc(Br)s2)C1 (centres undefined) | -5.27% (inactive) | 
O=C(c1cc2c(s1)CCC2)N1CCN(c2ccccc2)CC1 |  | 10 µM (active)
CC(=O)c1c(C)[nH]c(C(=O)COc2ccc3c(C)cc(=O)oc3c2)c1C | -17.7% (inactive) | 
CCOc1cc(-c2nnc(SCC(=O)NC3CCCCC3)nc2-c2ccc(OC)c(OCC)c2)ccc1OC | -16.8% (inactive) | 
Cc1ccccc1NC(=O)c1c(NC(=O)c2ccccc2F)sc2c1CCC(C)C2 (centres undefined) | -16.9% (inactive) | 
COc1ccc(Cn2c(C(=O)O)c(CNCCc3cccs3)c3ccc(OC)cc32)cc1 | -16.6% (inactive) | 
Cc1ccc(C(=O)Nc2cc3c(cc2N2CCCC2)n(C)c(=O)c(=O)n3C)cc1 | 2.99% (inactive) | 

SMILES | activity change, negative = inhibition | Potency
NC(=O)CCN1CCN(S(=O)(=O)/C=C/c2ccccc2)CC1 | 11.3% (inactive) | 
COc1ccc(CNC(=O)CCC(=O)Nc2nnc(C(C)C)s2)cc1 | -6.93% (inactive) | 
Cc1ccc2nc(COc3ccc(NC(=O)COc4ccccc4F)cc3)cc(=O)n2c1 | -15.3% (inactive) | 
NS(=O)(=O)c1ccc2nc(NC(=O)COc3ccccc3)sc2c1 | 5.57% (inactive) | 
CCCNC(=O)C1CCN(c2nc3ccc(C)cc3[nH]2)CC1 | -9.68% (inactive) | 
Cc1ccnc(NC(=O)CCC(=O)N(CC(=O)NCCc2ccccc2)Cc2cccs2)c1 | -9.54% (inactive) | 
Cc1ccc(C)c(N2CCN(C(c3ccccc3)c3nnc(-c4ccccc4)o3)CC2)c1 (centres undefined) | -21% (inactive) | 
COC(=O)c1sc(-c2ccc(C(C)(C)C)cc2)cc1NC(=O)/C=C/C(=O)O |  | 79.4 µM (active)
COc1ccc(Cl)cc1NC(=O)CCC(=O)c1ccc(C)cc1 | -3.27% (inactive) | 
COc1ccc(C(=O)Nc2cccc(/C=C(/CCC(=O)O)c3nc4ccccc4s3)c2)cc1 |  | 39.8 µM (active)
Cc1ccc(N(CC(=O)NCc2ccc(Cl)cc2)S(=O)(=O)N(C)C)cc1 | -9.02% (inactive) | 
COCCN(CCOC)S(=O)(=O)c1ccc(C(=O)Nc2nc3c(s2)CCc2ccccc2-3)cc1 | -12.8% (inactive) | 
COc1ccc2oc(=O)c(-c3cn4c(n3)sc3cc(OC)ccc34)cc2c1 | -9.11% (inactive) | 
Cc1ccc(-c2cc(C(=O)NN)n[nH]2)o1 | 0.265% (inactive) | 
COc1ccccc1-c1nnc(C2CCN(C(=O)c3ccc(Cl)cc3)CC2)o1 | -19.5% (inactive) | 
Cc1ccc(NC(=O)Nc2sc3nc4n(c(=O)c3c2C)CCC(C)CC4)c(Cl)c1 (centres undefined) |  | inactive
Cc1ccc(S(=O)(=O)Nc2nc(N)n(-c3ccccc3)n2)cc1 | -3.75% (inactive) | 
Clc1ccccc1CSc1nnc(-c2ccco2)c(-c2ccco2)n1 |  | 25.1 µM (active)
COc1ccccc1NC(=O)CN1C(=O)c2ccccc2Sc2ccc(C(=O)N3CCCC3)cc21 |  | 79.4 µM (active)
Cc1cc(OC(C)C(=O)Nc2ccc(S(=O)(=O)Nc3onc(C)c3C)cc2)cc(C)c1Cl (centres undefined) | -12.1% (inactive) | 
Cc1cc(=O)n2[nH]c(-c3sccc3-n3c(C)ccc3C)cc2n1 |  | 22.4 µM (active)
COc1ccccc1CNC(=O)CCCCn1c(=O)c2ccccc2n(CC(=O)Nc2cc(Cl)ccc2C)c1=O | 8.51% (inactive) | 
Cc1cc2ccccc2n1CCNC(=O)c1ccc(F)cc1 | -11.5% (inactive) | 
Cc1ccc(C(=O)Oc2coc(CSc3nnc(NC(=O)c4cccs4)s3)cc2=O)cc1C |  | 7.94 µM (active)

SMILES | activity change, negative = inhibition | Potency
COc1ccc(C)cc1NC(=O)CN1c2cccc3cccc(c23)S1(=O)=O | -8.64% (inactive) | 
CC1CCCN(c2nc3c(S(=O)(=O)c4ccc(C(C)C)cc4)nnn3c3ccsc23)C1 (centres undefined) | -12.9% (inactive) | 
O=C(COC(=O)c1ccccc1O)NCc1ccco1 |  | 79.4 µM (active)
Cc1ccccc1CS(=O)(=O)CC1Nc2ccc(C(=O)NCc3ccc(Cl)cc3)cc2NC1=O (centres undefined) | -21.9% (inactive) | 
Cc1cc(C)c2nc(-c3ccco3)cc(C(=O)O)c2c1 |  | 22.4 µM (active)
Cc1ccccc1CNC(=O)CSc1nnc(C)c2c(C)n(-c3ccccc3)nc12 | -14% (inactive) | 
CC(C)(C)n1c(=O)[nH]c2c(c1=O)CCC2 | -3.5% (inactive) | 
CCOC(=O)c1c(C)[nH]c2c1-c1ccccc1C(=O)C2=O |  | 3.16 µM (active)
CCN(C(=O)COC(=O)/C=C/c1nc2ccccc2s1)C1CCS(=O)(=O)C1 (centres undefined) | -11.5% (inactive) | 
CN(C(=O)CSc1nnc(NC(=O)Nc2ccccc2)s1)c1ccccc1 | -5.03% (inactive) | 
CCOc1ccc(NC(=O)c2cn(C3CCCCC3)c(=O)c3c2c2ccccc2n3C)cc1 | -24.7% (inactive) | 
CCCCOC(=O)CSc1ncnc2sc3c(c12)CCC(C)C3 (centres undefined) | -13.5% (inactive) | 
Cc1ccc(-n2c(=O)c3cccnc3n2CC(=O)Nc2ccccc2C(F)(F)F)cc1C | -2.51% (inactive) | 
CC1CCN(C(=O)CSc2nnc(-c3ccco3)n2N)CC1 | -18.2% (inactive) | 
CC(C)NC(=O)/C(C#N)=C\c1ccc(N(C)C)c(Br)c1 | -1.4% (inactive) | 
Cn1c(=O)c2c(nc(Oc3ccc(C#N)cc3)n2Cc2ccc(Cl)cc2Cl)n(C)c1=O | -8.3% (inactive) | 
COc1ccc(Cl)cc1NC(=O)CSc1nc2ccccc2c2nc(-c3ccccc3)nn12 | -14.6% (inactive) | 
COc1ccc(CCNc2ncnc3c2cnn3-c2ccc(C)cc2)cc1 | -15.2% (inactive) | 
O=C(CN1CCCCCC1)Nc1ccc(Br)cc1[N+](=O)[O-] | -11% (inactive) | 
O=S(=O)(NCCS(=O)(=O)N1CCN(c2ccccc2)CC1)c1ccc(Cl)cc1 | 19.5% (inactive) | 
CC(c1nnc(SCC(=O)Nc2sccc2C#N)n1-c1ccc(Cl)cc1)N(C)C (centres undefined) | 8.96% (inactive) | 
COc1ccc(Cl)cc1NC(=O)CN(C)Cc1ccc(OC)c(OC)c1 | -27.5% (inactive) | 
Cc1csc2nc(COC(=O)c3ccccc3NC(=O)c3ccccc3Cl)cc(=O)n12 | -7.27% (inactive) | 
N#C/C(=C\c1ccc(O)c(O)c1)C(=O)NCc1ccccc1 |  | inactive and 11.2 µM (active)

SMILES | activity change, negative = inhibition | Potency
Cc1c(CCC(=O)N[C@@H](CC(C)C)C(=O)O)c(=O)oc2c(C)c3oc4c(c3cc12)CCCC4 | -9.53% (inactive) | 
COc1ccc(CCNc2nc3c(-c4cccc(F)c4)nnn3c3ccccc23)cc1OC | -6.17% (inactive) | 
Cc1c(OC(C)C(=O)N[C@@H](Cc2ccccc2)C(=O)O)ccc2c3c(c(=O)oc12)CCCC3 (some centres undefined) | -15.3% (inactive) | 
CCOC(=O)c1c(NC(=O)CSc2nnc(CN3CCOCC3)n2C)sc2c1CCCC2 | -21.9% (inactive) | 
COc1ccc(N2CCN(Cc3nc4c(c(=O)[nH]c(=O)n4C)n3Cc3ccc(Cl)cc3)CC2)cc1 | -7.52% (inactive) | 
Cc1c(C(=O)Nc2ccccn2)oc2ccc(Br)cc12 |  | 39.8 µM (active)
Cc1ccccc1C(=O)Nc1nnc(S(=O)(=O)N(C)c2ccc(Cl)cc2)s1 | -1.26% (inactive) | 
COC(=O)c1ccccc1NC(=O)C(Cc1ccccc1)N1Cc2ccccc2C1=O (centres undefined) | -15.5% (inactive) | 
COCOc1cc(O)c(C(=O)/C=C/c2ccc(OCOC)c(OCOC)c2)c(OCOC)c1 | -24.5% (inactive) | 
Cc1ccc(NC(=O)c2ccc3[nH]c(C)cc(=O)c3c2)c(C)c1 | -3.29% (inactive) | 
CCc1ccc2oc(-c3ccc(NC(=O)c4cc5ccccc5o4)cc3)nc2c1 | -4.85% (inactive) | 
CCOc1ccccc1C(=O)NCC(c1ccc(N(C)C)cc1)N1CCCC1 (centres undefined) | -10.3% (inactive) | 
O=C(NCCc1ccc(Cl)cc1)c1ccc2c(c1)N(Cc1ccc(F)cc1)C(=O)CS2 | -21.8% (inactive) | 
CCOC(=O)C1=C(c2ccc(OC)cc2)C(=O)c2ccccc2C1=O |  | 89.1 µM (active)
Cn1c(=O)oc2cc(S(=O)(=O)CCC(=O)NCCc3ccc(Cl)cc3)ccc21 | -13.5% (inactive) | 
O=C1COc2c1ccc(O)c2O |  | 22.4 µM (active)
COc1ccc(OCC(=O)Nc2nnc(-c3ccco3)s2)cc1 |  | 56.2 µM (active)
CC(=O)c1ccc(NC(=O)CCc2nnc3ccc(NCc4ccco4)nn23)cc1 | -3.8% (inactive) | 
Cc1ccc2nc(N3C(=O)C(O)=C(C(=O)c4ccco4)C3c3cccc(O)c3)sc2c1 (centres undefined) |  | 50.1 µM (active)
CCCS(=O)(=O)c1ncc(Cl)c(C(=O)Nc2scc(-c3ccccc3)c2C(=O)OCC)n1 | -15.6% (inactive) | 
Cc1noc(NS(=O)(=O)c2ccc(NC(=O)c3oc4ccc(F)cc4c3C)cc2)c1C | -9.51% (inactive) | 
COc1ccc(C(=O)Nc2onc3c2CCCC3)cc1 | -17.3% (inactive) | 
